TDP1 cell CPT: qHTS for Inhibitors of human tyrosyl-DNA phosphodiesterase 1 (TDP1): qHTS in cells in presence of CPT; chicken DT40 Tdp1-/-;hTDP1 cells + 20 nM CPT, ATP luminescence, 48 h; Potency, µM (highest dose often 46.2 µM), for the others: at the top dose activity change, negative = growth inhibition, most hits filed as inhibitors; actives 12% (n = 420,000); AID 686979, 2013; note: nearly all actives have a fitted effect of over 55% in size
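Chicken DT40 Tdp1-/- cells complemented with human TDP1, 400 cells/well, exposed to compounds plus 20 nM camptothecin for at least 48 h at 37 C; viability read as ATP content by CellTiter-Glo luminescence.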
DT40 TDP1 no CPT: qHTS for Inhibitors of human tyrosyl-DNA phosphodiesterase 1 (TDP1): qHTS in cells in absence of CPT; DT40 Tdp1-/- hTDP1 cells, no CPT, ATP luminescence, 48 h; Potency, µM (doses to about 46.2 µM), inactives show top-dose activity change, negative = growth inhibition, usual class: inhibitors; actives 15% (n = 420,000); note: nearly all actives have a fitted effect of over 55% in size
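Compound effects on proliferation are scored in DT40 Tdp1-/-;hTDP1 cells in the absence of CPT. ATP levels (CellTiter-Glo luminescence) are recorded after a ≥48 hr, 37 °C incubation.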
ELG1 repair inh: qHTS screen for small molecules that inhibit ELG1-dependent DNA repair in human embryonic kidney (HEK293T) cells expressing luciferase-tagged ELG1 | HEK293T ELG1-luciferase reporter, luminescence, 16 h; DNA damage induced by 5-fluorouridine | Potency, µM (series often up to 46.1 µM), for the others: at the top dose activity change, negative = inhibition, usual class: inhibitors | actives 2.3% (n = 330,000) | AID 504467, 2011; note: nearly all actives have a fitted effect of over 55% in size
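Reporter activity after DNA damage by 5-fluorouridine is monitored. Compound-treated cells incubate 16 hr at 37 °C, then ONE-Glo is added for 30 min before luminescence reading.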
RORg inh: qHTS for inhibitors of ROR gamma transcriptional activity | Nuclear receptor ROR-gamma (Mus musculus), P51450 | Drosophila S2 Gal4-RORgamma UAS-luciferase reporter, 20 h | Potency, µM (top dose mostly 53.6 µM), inactives show at the top dose activity change, negative = inhibition, most hits filed as inhibitors | actives 5.4% (n = 310,000); note: nearly all actives have a fitted effect of over 60% in size
Target sequence (P51450 whole entry, looked up, the tested form may be a part): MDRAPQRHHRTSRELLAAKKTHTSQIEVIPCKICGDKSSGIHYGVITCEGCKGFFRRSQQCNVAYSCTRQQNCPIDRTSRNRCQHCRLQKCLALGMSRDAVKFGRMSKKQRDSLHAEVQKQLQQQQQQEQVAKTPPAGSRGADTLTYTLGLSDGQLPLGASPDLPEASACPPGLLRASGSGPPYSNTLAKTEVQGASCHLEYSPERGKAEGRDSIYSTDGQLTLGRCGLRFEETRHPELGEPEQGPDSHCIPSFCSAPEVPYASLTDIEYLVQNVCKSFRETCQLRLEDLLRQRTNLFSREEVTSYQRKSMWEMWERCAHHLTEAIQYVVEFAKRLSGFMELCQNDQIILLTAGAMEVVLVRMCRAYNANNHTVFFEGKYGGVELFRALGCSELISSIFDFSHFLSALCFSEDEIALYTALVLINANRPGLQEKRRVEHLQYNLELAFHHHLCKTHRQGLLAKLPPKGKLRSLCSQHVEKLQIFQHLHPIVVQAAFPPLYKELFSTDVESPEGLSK
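In this cell-based reporter format, copper sulfate (700 uM final) drives Gal4–ROR gamma fusion expression from a metallothionein promoter in Drosophila Schneider cells; compounds preincubated 1 hr, reporter read after 20 hr at ambient temperature.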
12-LOX inh: Primary qHTS assay for inhibitors of human arachidonate 12S-lipoxygenase (ALOX12): Round 2; Polyunsaturated fatty acid lipoxygenase ALOX12 (Homo sapiens), P18054; purified 12hLO, xylenol orange hydroperoxide absorbance; Potency, µM (series often up to 108 µM), without a hit: top-dose activity change, negative = inhibition, actives largely listed as inhibitors; actives 1.1% (n = 580,000)
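Hydroperoxide product was detected by ferrous iron/xylenol orange as the 573 to 405 nm absorbance ratio. Arachidonic acid at 40 uM (final) was turned over for 30 min at room temperature by 150 nM human 12hLO, pH 7.0 Hepes buffer, after 15 min compound preincubation.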
VP16 counter: VP16 counterscreen qHTS for inhibitors of ROR gamma transcriptional activity | Drosophila S2 Gal4-VP16 UAS-luciferase, luminescence, 20 h | Potency, µM (series often up to 53.6 µM), for the others: top-dose activity, negative = inhibition, hits mostly inhibitors | actives 3.5% (n = 310,000) | AID 2546, 2010;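 note: Gal4-VP16 expression switched on by copper sulfate through the metallothionein promoter; nearly all actives have a fitted effect of over 50% in size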
The depositor's hits bear a star; ? = inconclusive; nt = not tested or not shown; [ ] = remark or other dose. Hits are enriched below; roughly 15% of the tested compounds scored in any of these assays. Calls come from the whole dose curve; as a rule, active = well fitted curve in the direction sought with a large enough effect; inconclusive = small, poorly fitted or top-dose-only effect, or another doubt; inactive = no such curve, though single readings can be large; an effect the other way counts as inactive or inconclusive. % is set by controls: 0 for no effect and ±100 for the full control effect; potency is the fitted concentration of half-maximal effect.

SMILES	TDP1 cell CPT	DT40 TDP1 no CPT	ELG1 repair inh	RORg inh	12-LOX inh	VP16 counter
COc1ccc(CNc2nc(=S)[nH]c3cc(OC)c(OC)cc23)cc1	-29%	?	-8%	16µM*	0%	?
CC(O)(c1ccccc1)c1nc(-c2cccc(C(=O)O)c2)cs1 (configuration not stated)	-21%	-11%	nt	nt	-5%	nt
COc1ccc(NC(=O)c2ccc3c(=O)n(-c4ccc(OC)cc4OC)c(=S)[nH]c3c2)c(OC)c1	23µM*	21µM*	?	2.8µM*	-24%	8.9µM*
COc1ccc(S(=O)(=O)/N=C2/C=CC(=O)C(C)=C2C)cc1	1.8µM*	1.6µM*	0%	-9%	nt	-4%
COc1ccc(C(=O)N2CCC(c3nn(-c4ccc(Cl)cc4)c(=O)[nH]3)CC2)cc1	nt	nt	nt	nt	35µM*	nt
CCOC(=O)c1c(NC(=O)c2ccc(S(=O)(=O)N3CCOCC3)cc2)sc2c1CCN(C)C2	-26%	?	-7%	6%	-18%	?
CSc1ccc(NC(=O)C2(C)CCN2C(=O)Cc2ccc(C(C)(C)C)cc2)cc1 (configuration not stated)	23µM*	?	nt	nt	-3%	nt
CC12CCC=CC1C(c1ccc3ccccc3c1C=Cc1ccccc1)N(Cc1ccccc1)C2=O (configuration not stated)	nt	nt	nt	-4%	nt	-4%
Cc1ccccc1C(=O)N1CCN(c2ccc(NC(=O)CSc3ccc(Cl)cc3)cc2)CC1	16µM*	10µM*	?	?	4%	?
CCc1noc(-c2ccn3c(CNC(=O)c4ccc(OC)cc4)nnc3c2)n1	nt	nt	nt	nt	16%	nt
Cc1cc(C)nc(Nc2nc(C)c3cccc(C)c3n2)n1	nt	nt	nt	nt	54%	nt
Cc1ccc(C(=O)NC(C(=O)N2CCCCC2)C2CCN(C(=O)C(C)C)CC2)cc1 (configuration not stated)	nt	nt	nt	nt	25%	nt
NC(=O)c1cc(Br)cc2c3c([nH]c12)CCCC3	18µM*	23µM*	-16%	-12%	?	18µM*
CC(C)(C)[C@H]1CCC(=O)N([C@H](CC#N)Cc2ccccc2)CC1	?	18µM*	1%	22%	0%	-12%
O=C(c1ccccc1F)N1CCC2(CC1)C(=NC1CCCCC1)NC(=O)N2c1cccnc1	nt	nt	nt	nt	12%	nt
CCCCC(=O)NC(c1ccccc1Cl)c1ccc2cccnc2c1O (configuration not stated)	8.2µM*	6.5µM*	3.3µM*	5µM*	4%	3.5µM*
Cc1ccn(-c2n[nH]c(C)c2[N+](=O)[O-])n1	5%	-1%	-2%	13µM*	-9%	-5%
Cc1ccc(CNC(=O)CSc2ccc(-c3sc(-c4ccccc4)nc3C)nn2)cc1	-26%	-24%	nt	nt	?	nt
CC(C)Oc1ccc(CN2CCC2(C)C(=O)NCc2cccc3ccccc23)cc1 (configuration not stated)	12µM*	15µM*	nt	nt	-3%	nt
Cc1ccoc1C(=O)NCc1ccc(COCC(F)(F)F)cc1	nt	nt	nt	nt	3%	nt
Cc1ccc(S(=O)(=O)N/N=C/c2c(F)cccc2Cl)cc1	16µM*	?	-2%	5%[10 µM]	-20%	-5%
O=c1c2c3c(sc2ncn1-c1ccc(Br)cc1)CCCC3	nt	nt	nt	nt	-14%	nt
CC(O)(c1cccc(F)c1)c1nc(-c2cccc(C(F)(F)F)c2)cs1 (configuration not stated)	29µM*	?	nt	nt	?	nt
Cc1c(C(=O)NCc2ccccc2Cl)sc2ncnc(N(C)C3CCCCC3)c12	?	18µM*	nt	nt	2%	nt
COc1cccc(-c2nc(-c3cc4ccccc4o3)cs2)c1OC	nt	nt	nt	nt	-24%	nt
SMILES	TDP1 cell CPT	DT40 TDP1 no CPT	ELG1 repair inh	RORg inh	12-LOX inh	VP16 counter
COc1ccc(Cl)cc1C(=O)Nc1cccc(-c2nnc3n2CCCC3)c1	nt	nt	nt	nt	-20%	nt
O=C(CC1CCCCC1)N1CCn2c(nnc2[C@@H]2C[C@@H](O)CN2Cc2ccccc2)C1	nt	nt	nt	nt	56%	nt
Cc1ccccc1-c1nn2c(=O)cc(CN3CCN(C(=O)c4ccc(C(C)(C)C)cc4)CC3)nc2s1	8.2µM*	7.3µM*	nt	nt	0%	nt
O=C(CN1CCc2sccc2C1c1cccs1)Nc1cccc(F)c1 (configuration not stated)	nt	nt	nt	nt	2%	nt
CC(C)N(Cc1nc(-c2ccc(Cl)cc2)no1)Cc1nccn1C	?	16µM*	-25%	5µM*	2%	?
CCC(Oc1ccccc1)C(=O)Nc1ccc2oc(C)nc2c1 (configuration not stated)	nt	nt	nt	nt	-7%	nt
CCOC(=O)c1c(NC(=O)c2ccc(S(=O)(=O)N3CCC(C)CC3)cc2)sc2c1CCN(CC)C2	13µM*	21µM*	nt	nt	?	nt
CN1CCc2c(OCC(=O)N3CCCc4ccccc43)cccc2C1=O	-25%	29µM*	-29%	23%	9%	-6%
Cc1ccc(-n2c(-c3cnccn3)n[nH]c2=S)cc1	2%	6%	1%	?	-31%	-8%
CC(=O)Nc1cccc(-c2ccnc3c2CC(C(=O)NCc2cccnc2)O3)c1 (configuration not stated)	-13%	?	nt	nt	12%	nt
O=C(Nc1ccc(N2CCOCC2)cc1)c1ccc(Cl)c(S(=O)(=O)N2CCCC2)c1	?	21µM*	?	nt	0%	nt
COc1ccc(C(=O)NC(=S)NC(C)(C)C)cc1Br	?	23µM*	?	2µM*	8.9µM*	7.9µM*
CCCC(=O)N1CCC(C(=O)NCC2(c3ccc(F)cc3)CC2)CC1	nt	nt	nt	nt	30%	nt
COc1cc(CNC(=O)c2ncoc2-c2cccs2)cc(OC)c1OC	nt	nt	nt	nt	32%	nt
Cc1cc(C)c(NS(=O)(=O)c2ccc(N3C(=O)CCS3(=O)=O)cc2)c(Cl)c1	nt	nt	nt	nt	17%	nt
CC1CC(C)(C)N(C(=O)CSc2ccc(-c3ccc(F)cc3)nn2)c2ccccc21 (configuration not stated)	?	22µM*	?	?	-2%	-23%
Cc1ccc(S(=O)(=O)Cc2ccc(C(=O)NCCc3ccc(Cl)cc3)o2)cc1	16µM*	29µM*	nt	nt	?	nt
